In PubChem BioAssay AID1159580 (chemical genetic matrix, 2015):
The campaign covered roughly 5,500 compounds. About 2,000 (36%) were called active. Not shown: some 18% with an inconclusive outcome. Cut-off read from the data, not from the text of the source: active = normalized growth mostly below about 0.91 (no sharp cut-off); inconclusive = no clear call, values can overlap the other calls; inactive = mostly above about 0.92. Some of the results follow.

Test: chemical genetic growth profiling, strain panel (AID 1159580);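 note: tested at 20 µM; growth read once vehicle control cultures reached saturation at 30 °C; 1 = growth at the plate median or of vehicle wells; lower values mean less growth of the strain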
Conditions: S. cerevisiae deletion strains, growth OD

Measured: normalized growth

CCN(CC)C(C)C(=O)N1c2ccccc2Sc2ccccc21 (stereo not given)
inactive: locus YAL013W, strain DEP1, active compounds read low 1 | locus YAL040C, strain CLN3, active compounds read low 1.02 | locus YCL061C, strain MRC1 (second series), active compounds read low 1.01 | locus YDR363W, strain ESC2, active compounds read low 1 | locus YER002W, strain NOP16, active compounds read low 1.02 | locus YGR229C, strain SMI1, active compounds read low 1.04 | locus YJR075W, strain HOC1, active compounds read low 1.07 | locus YMR263W, strain SAP30, active compounds read low 1.01 | locus YMR307W, strain GAS1, active compounds read low 0.999 | locus YNL128W, strain TEP1, active compounds read low 0.997 | locus YNL175C, strain NOP13, active compounds read low 1.04 | locus YNL197C, strain WHI3, active compounds read low 1.03 | locus YNL224C, strain SQS1, active compounds read low 1.02 | locus YOR083W, strain WHI5 (second series), active compounds read low 1.02 | locus YPL241C, strain CIN2, active compounds read low 1.01
